# Source: PubChem (National Center for Advancing Translational Sciences (NCATS))
# Rows were chosen to be rich in hits. Some 12% of all compounds tested hit in one or more screens of this group.
# G9a inh = inhibitors of human histone lysine methyltransferase G9a; G9a H3K9 monomethylation, AlphaScreen, 2 h; Potency, µM (highest dose often 102 µM), usual class: inhibitors; 350,000 tested, 8.8% active; further: nearly all actives have a fitted effect of over 75% in size
#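 Using a bead-based AlphaScreen, monomethylated H3K9 product from 2 h room-temperature reactions (G9a 20 nM, peptide 500 nM, SAM 20 uM) was detected with 0.5 ug/mL rabbit anti-H3K9me1 antibody.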
# HP1b binding inh = HP1-beta chromodomain-methylated histone interaction inhibition. AlphaScreen HP1-beta / biotin-H3K9me3 peptide binding. Potency, µM (highest dose often 114 µM), hits mostly inhibitors. 390,000 tested, 0.56% active. AID 540317; further: nearly all actives have a fitted effect of over 70% in size
# Target sequence (P83916 whole entry, looked up): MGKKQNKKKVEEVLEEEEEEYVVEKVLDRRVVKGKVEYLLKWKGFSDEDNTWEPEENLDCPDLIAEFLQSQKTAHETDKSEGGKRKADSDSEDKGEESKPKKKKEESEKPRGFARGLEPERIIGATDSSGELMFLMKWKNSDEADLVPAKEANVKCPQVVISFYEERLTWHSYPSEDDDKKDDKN
#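 Compound inhibition of the preformed complex between 50 nM HP1-beta and 50 nM biotinylated H3K9me3 peptide was read by AlphaScreen. Buffer was PBS pH 7.4 with 0.01% Tween-20. Incubations ran 30 min at room temperature, with 10 ug/mL donor/acceptor beads.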
# JMJD2A Tudor inh = JMJD2A Tudor domain (human) inhibition; AlphaScreen JMJD2A-Tudor / H3K4me3 peptide binding; Potency, µM (doses to about 114 µM), actives largely listed as inhibitors; 390,000 tested, 4.4% active; AID 504339; further: nearly all actives have a fitted effect of over 50% in size
# PI5P4K alpha inh = blocks human PI5P4K alpha kinase activity; PI5P4Kalpha enzyme, ADP-Glo luminescence, 60 min; active compounds read low; max response, %; 330,000 tested, 1.2% active; AID 652105; active means max response of -50% or lower; inconclusive means between -30% and -50%; inactive means -30% or higher; further: value at the top dose of about 77 µM
# Target sequence (P48426 whole entry, looked up): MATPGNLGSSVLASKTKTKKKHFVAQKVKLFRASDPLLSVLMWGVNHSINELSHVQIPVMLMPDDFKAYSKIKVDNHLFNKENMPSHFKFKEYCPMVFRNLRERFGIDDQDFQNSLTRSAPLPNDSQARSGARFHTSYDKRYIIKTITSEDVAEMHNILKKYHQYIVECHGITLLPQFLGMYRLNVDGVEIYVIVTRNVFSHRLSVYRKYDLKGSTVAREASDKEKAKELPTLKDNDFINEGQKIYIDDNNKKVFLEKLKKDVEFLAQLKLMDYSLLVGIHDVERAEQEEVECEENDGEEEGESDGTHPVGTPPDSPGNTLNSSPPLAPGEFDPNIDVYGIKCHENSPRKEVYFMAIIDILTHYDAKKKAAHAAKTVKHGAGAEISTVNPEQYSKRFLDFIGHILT
#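 PI5P4Kalpha ADP-Glo assay; 5 microM ATP final; 60 min RT reaction; HEPES pH 7.4/EGTA/CHAPS, 5% DMSO; controls lacking substrate or enzyme; luminescent end-point.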
# PLK1 PBD block = PLK1 (human) polo-box domain binding inhibition. Plk1 PBD binding of FITC phosphopeptide, fluorescence polarization. P53350. 360,000 tested, 2.8% active. Potency, µM, hits mostly inhibitors; further: series mostly up to about 57 µM; nearly all actives have a fitted effect of over 65% in size
# BAZ2B inh = blocks human BAZ2B | Q9UIF8 | AID 504333 | Potency, µM (titrated, usually from 114 µM), hits mostly inhibitors | AlphaScreen BAZ2B-H3K14Ac peptide displacement | 360,000 tested, 4.4% active; further: nearly all actives have a fitted effect of over 60% in size
#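 BAZ2B (50 nM) with biotin-H3(5-23)K14Ac peptide (50 nM) in PBS pH 7.4, 0.01% Tween-20, preformed 30 min, then compound 30 min at room temperature; top concentration 110uM. AlphaScreen streptavidin donor/nickel chelate acceptor beads (10 ug/mL final), 20 min dark, signal read.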
# A number is an active result; n = inactive; u = inconclusive; x = no result given; [ ] = remark or other dose. Unless noted, the call rests on the fitted dose curve; in most records, active means well fitted curve in the direction sought with a large enough effect; inconclusive means small, poorly fitted or top-dose-only effect, or another doubt; inactive means no such curve, though single readings can be large; an effect the other way counts as inactive or inconclusive.
SMILES,G9a inh,HP1b binding inh,JMJD2A Tudor inh,PI5P4K alpha inh,PLK1 PBD block,BAZ2B inh
CCCN1CNc2c(c(=O)[nH]c(=S)n2CCc2cc(Cl)cc(Cl)c2)C1,x,n,n,x,x,x
Cc1cccc(N2C(=O)CSC23C(=O)N(CC(=O)NCc2ccccc2Cl)c2ccccc23)c1 (configuration not stated),n,n,n,x,x,n
N#Cc1c(-n2ncnc2-c2ccc(F)cc2)sc2c1CCCCC2,u,u,u,x,x,7.08µM
O=C(CSc1nnc(-c2cccs2)n1-c1ccccc1)c1ccc2c(c1)OCCO2,40µM,n,n,n,n,n
Cc1cc(C)c(NC(=O)CSc2nnc(-c3ccccn3)n2N)c(Cl)c1,n,n,45µM,n,n,14µM
Cc1ccc(OCc2cn3cccnc3n2)cc1,n,n,n,n,n,89.1µM
O=C(Nc1ccc(F)c(Cl)c1)C1CCCN1S(=O)(=O)c1ccc(F)cc1 (configuration not stated),n,n,n,x,x,n
CNC(=O)c1cc2c(cn1)[nH]c1ccccc12,n[12.7 µM],n,n,n,n,x
CCOc1ccccc1NC(=O)c1cnc(N2CCOCC2)c2ccccc12,n,n,n,x,x,n
Cc1ccc(C)c(N2CCN(C(=O)Cn3nc(Cc4cccnc4)c4ccccc4c3=O)CC2)c1,n,n,u,x,x,u
Cc1ccc2c(c1)CC1(CN2C)C(=O)OC2(CCCCC2)OC1=O,50µM,n,n,n,n,n
CCOC1(OCC)N=C(N)C2(C#N)C(c3cccc(C)c3)C12C#N (configuration not stated),39.8µM,n,n,n,n,n
CCN(CC)c1ncnc2c1cnn2Cc1ccc(C)cc1,n,n,n,n,n,n
C1=C(CCNc2nnnn2-c2ccccc2)CCCC1,n,n,50µM,n,21µM,n
COc1ccc(S(=O)(=O)N2CCN(C(=O)CCc3c[nH]c4ccccc34)CC2)cc1,n[12.7 µM],n,n,n,n,n
Cc1cc(N=Cc2c(O)n(-c3ccc(C)c(C)c3)c(=O)c3ccccc23)no1,n,x,x,x,x,n
CNc1ccc(Br)cc(C(=O)/C=C/c2ccc(OC)cc2)c1=O,10µM,n,n,n,u,45µM
CC(NC(=O)COC(=O)c1ccco1)C12CC3CC(CC(C3)C1)C2 (configuration not stated),x,n,n,x,x,x
Cc1nc2ccccc2n1/C(=N\S(=O)(=O)c1ccccc1)c1ccccc1,50.1µM,n,n,n,n,n
COC(=O)c1cc2c(s1)c1cnn(Cc3ccccc3F)c(=O)c1n2C,u,x,x,x,x,n
Cc1ccc(C)c(NC(=O)CCC(=O)NNC(=O)C(c2ccccc2)c2ccccc2)c1,n[12.7 µM],n,n,x,n,n
C=CCCCCCCCCCCCC(O)CC(O)CO (configuration not stated) (tested in a mixture with another compound),n[2.33 µM],x,x,x,x,x
Cc1cc(=O)oc(C)c1C(=O)NCc1ccccn1,1.6µM,n,2.5µM,x,n,16µM
Cc1ccc(-c2cc(C(=O)Nc3ccc(S(=O)(=O)Nc4nccs4)cc3)c3ccccc3n2)c(C)c1,28.2µM,u,u,u,5.32µM,u
CN(C)c1ccc(-c2ccnc3c2CC(C)(C(=O)NCc2cccc(Cl)c2)O3)cc1 (configuration not stated),x,x,x,n,n,x
SMILES,G9a inh,HP1b binding inh,JMJD2A Tudor inh,PI5P4K alpha inh,PLK1 PBD block,BAZ2B inh
Nc1ccccc1Nc1cccc(C(F)(F)F)c1,6.3µM,u,u,n,n,50µM
CCn1cc(Cl)c(C(=O)Nc2cccc(C(F)(F)F)c2)n1,n,n,50µM,n,u,n
O=C(CCS(=O)(=O)c1ccc(Cl)cc1)Nc1nnc(-c2cccs2)o1,n,n,n,n,n,n
CC(=O)Nc1ccc(OC(F)(F)C(F)F)c(NC(C)=O)c1,n,n,n,x,n,u
CCOc1ccc(-n2c(Cc3cc(=O)[nH]c(=O)[nH]3)nnc2SCc2cccnc2)cc1,56µM,x,x,x,x,n
Cc1nnc(SCC(=O)NC2CCCCCC2)n1N,n[12.7 µM],n,n,n,n,n
Cc1cc(C)c(S(=O)(=O)NCC2CCC(C(=O)NCc3ccccn3)CC2)c(C)c1 (configuration not stated),n,n,n,n,n,n
Cc1ccc(N/N=C/c2ccc3c(c2)OCCO3)cc1Cl,8.9µM,u,u,n,n,n
Cc1ccc(/C=N/Nc2nnc(Cl)c3ccccc23)cc1,44.7µM,n,n,n,n,u
Cc1cccc(N2CCN(C(=O)c3ccc(S(=O)(=O)N(C)c4ccccc4)cc3)CC2)c1C,x,n,n,n,n,x
Cc1cc2c(s1)c1cnn(Cc3ccc(F)c(Cl)c3)c(=O)c1n2C,x,x,n,x,x,x
CCSC1=NSC2=NC(=O)/C(=C\c3coc4ccccc4c3=O)C(=N)N12,u,n,n,-59.3,16.8µM,u
Cc1nc2ncccn2c1-c1csc(Nc2ccccc2)n1,25.1µM,n,u,n,n,n
CCOC(=O)CN1C(=O)S/C(=C/c2ccc(C)o2)C1=O,32µM,n,n,n,n,n
NS(=O)(=O)c1ccc(N/C=C\C(=O)c2ccc3ccccc3c2)cc1,8.9µM,n,n,n,n,u
O=C(COc1ncnc2sccc12)N1CCN(C(=O)c2ccco2)CC1,50.1µM,n,u,u,u,u
C=CCS/C(N)=N\N=C\c1cc(Br)cc([N+](=O)[O-])c1O,50.1µM,n,n,n,n,u
COc1ccc(C(C(=O)NC(C)(C)C)n2c(=O)c(-c3ccco3)nc3ccccc32)cc1 (configuration not stated),x,x,x,n,n,x
CCC(C)NC(=O)c1cc2c(Cl)nc3ccc(C)cc3c2s1 (configuration not stated),n,n,n,x,x,n
Cc1cc(Br)cc2c1N(Cc1ccccc1OC(C)C)C(=O)C2=O,8.91µM,u,17.8µM,x,x,6.31µM
COc1ccc(S(=O)(=O)N(CCO)c2ccccc2CN(C)CC=Cc2ccc(Cl)cc2)cc1,n,x,x,x,x,x
